What is called AC50 is the midpoint of the concentration-response curve, whichever way the signal moves.

“And” between values parts separate entries of the source, which are not always exact repeats. Equal values may be shown once. Results filed as inconclusive are left out. The source made the active and inactive calls. How the source made its calls: active means hit-call score of the fitted dose curve at least 0.9, where 1 is the maximum; inconclusive means response in the unintended direction; inactive means score below 0.9.

Read-out in this test: Cytochrome P450 2B6 (Homo sapiens) (UniProt P20813)
As to the kind of experiment: CLD_CYP2B6_48hr: CellzDirect (CLD) Gene Expression Assay for xenobiotic metabolism (CYP2B6) at 48 hours (AID 2283699).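 Further: actives raise transcript level above DMSO so potency reflects induction.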 The protocol:
CLD_48hr is a cell-based, multiplexed-readout assay that uses hepatocyte, a human liver primary cell, with measurements taken at 48 hours after chemical dosing in a 96-well plate.CLD_CYP2B6_48hr is one of 16 assay component(s) measured or calculated from the CLD_48hr assay. It is designed to make measurements of mRNA induction, a form of inducible reporter, as detected with chemiluminescence signals by Quantitative Nuclease Protection Assay (qNPA) technology.Data from the assay component CLD_CYP2B6_48hr was analyzed at the endpoint, CLD_CYP2B6_48hr, in the positive analysis fitting direction relative to DMSO as the negative control and baseline of activity. Using a type of inducible reporter, gain-of-signal activity can be used to understand changes in the reporter gene as they relate to the gene CYP2B6. Furthermore, this assay endpoint can be referred to as a primary readout. To generalize the intended target to other relatable targets, this assay endpoint is annotated to the cyp intended target family, where subfamily is xenobiotic metabolism.
Human hepatocyte cultures were treated daily for two consecutive days with fresh dosing solutions containing appropriate concentrations of the 320 ToxCast chemicals (chemical identities were blinded to CellzDirect and other ToxCast collaborators), vehicle control (0.2% DMSO), and positive control inducers as summarized in Table 1. Due to the large number of treatment groups and chemicals examined, the ToxCast chemicals were divided into two groups (spanning two independent cultures of hepatocytes from separate donor preparations (Hu778: ToxCast plates 1 and 2; Hu776: ToxCast plates 3 and 4). Each preparation of human hepatocyte cultures was treated with respective vehicle control, medium only control, set of six positive controls/reference chemicals for the five hepatic receptor pathways, and a subset of eight of the ToxCast chemicals (indoxacarb, pyrithiobac-sodium, norflurazon, cyhalofop-butyl, methomyl, thiram, acetochlor, and propiconazole). These replicate data, coupled with internal replicates designed within the blinded ToxCast chemical library, provided additional data to evaluate interindividual differences between hepatocyte preparations and their potential impact on chemical profiles.Cell morphology and integrity were evaluated using phase-contrast microscopy as an indicator of hepatocyte cell health (Tyson & Green, 1987). Cultures for each treatment group (i.e., media, vehicle [0.2% DMSO], positive control inducers [multiple concentrations], and the ToxCast chemicals [multiple concentrations]) were observed and cell morphology was assessed relative to vehicle control cultures at each harvest time point (0, 6, 24, or 48 h). […] Images were evaluated at the conclusion of the study to assess changes in cell integrity and account for the effects of chemical exposure on uncharacteristic changes in concentration-dependent gene expression profiles. The results from these determinations of apparent cytotoxicity were annotated (yes/no) alongside the corresponding qNPA data for reference.At the conclusion of each treatment period, hepatocyte cultures (96-well) were washed with 1 volume of HBSS, lysed by addition of 25 ul ArrayPlate lysis buffer (HTG, Tucson, AZ), and 70 ul/well of Denaturation Oil, denatured by incubation at 95C for 10 min, and frozen at approximately -70C until analysis by nuclease protection assay (qNPA) (Roberts et al., 2007). For qNPA analysis, cell lysates were thawed at 50C for approximately 30 min, qNPA probes were added, and samples were incubated at 95C for 10 min to begin the detection process by denaturing the target RNA, dissociating the duplexes and secondary structure hybridization. At the conclusion of the hybridization period, S1 nuclease reagent was added to each sample to digest all nonprotected nucleotides at 50C for 60-90 min. […]
Regarding `CCCCCOC(=O)COc1cc(N2C(=O)C3=C(CCCC3)C2=O)c(F)cc1Cl`, the outcome was inactive.

With `c1ccc(Nc2ccccc2)cc1`, the AC50 is 4.79 µM (active).

`CCC(O)=C1C(=O)CC(C(=O)O)CC1=O` (stereo not drawn): the AC50 is 0.000247 µM (active).

In the case of `CCC(C)OC(=O)N1CCCCC1CCO` (stereo not drawn), the compound was classed as inactive.

`CCOC(=O)COc1cc(-n2ncc(C(F)(F)F)c(C)c2=O)c(F)cc1Cl`: the outcome was inactive.

In the case of `CCCCOC(=O)C(C)Oc1ccc(Oc2ccc(C(F)(F)F)cn2)cc1` (stereo not drawn), the call was inactive.

Regarding `CCCN(CCC)C(=O)SCC`, the concentration at half-maximal activity (AC50) was 381 nM (active) and 209 nM (active).

Take `CCN(Cc1c(F)cccc1Cl)c1c([N+](=O)[O-])cc(C(F)(F)F)cc1[N+](=O)[O-]`: the AC50 is 0.273 µM (active).

Regarding `COC(=O)c1ccccc1S(=O)(=O)NC(=O)Nc1nc(OC(F)F)cc(OC(F)F)n1`, the compound was called inactive.

Regarding `CC(C)(c1ccc(O)cc1)c1ccc(O)cc1`, the outcome was inactive.

As to `CCCN(CCC)c1c([N+](=O)[O-])cc(C(F)(F)F)c(N)c1[N+](=O)[O-]`, the AC50 was 3.56 µM (active).

In the case of `COC(=O)c1c(Cl)nn(C)c1S(=O)(=O)NC(=O)Nc1nc(OC)cc(OC)n1`, the outcome was inactive.

On to `C#CCOC(=O)[C@@H](C)Oc1ccc(Oc2ncc(Cl)cc2F)cc1`, for which the result was inactive.

As to `C=CCOC(Cn1ccnc1)c1ccc(Cl)cc1Cl` (stereo not drawn), the AC50 was 0.163 µM (active).

As to `CCCCOCCOCCOCc1cc2c(cc1CCC)OCO2`, the AC50 was 0.83 µM (active).

Regarding `COC(=O)c1cccc(C)c1S(=O)(=O)NC(=O)Nc1nc(OCC(F)(F)F)nc(N(C)C)n1`, the AC50 is 5.1 µM (active).

Turning to `CCSC(=O)N(CC(C)C)CC(C)C`, the outcome was inactive.

For the compound `CC1(C)C(C=C(Cl)Cl)C1C(=O)OCc1cccc(Oc2ccccc2)c1` (stereo not drawn), the AC50 is 3.87 µM (active).

In the case of `CC(C)(C)[C@@H](O)[C@@H](Cc1ccc(Cl)cc1)n1cncn1`, the compound was called inactive.

Turning to `CCCCCCC(C)OC(=O)COc1nc(F)c(Cl)c(N)c1Cl` (stereo not drawn), the compound was called inactive.

As to `CCN(CC)C(=O)c1cccc(C)c1`, the AC50 was 3.6 µM (active).

Turning to `CCOC(=O)NCCOc1ccc(Oc2ccccc2)cc1`, the AC50 is 10.8 µM (active).

In the case of `OB(O)O`, the call was inactive.

Turning to `c1ccc2[nH]c(-c3cscn3)nc2c1`, the outcome was inactive.

Take `CCCCOC(=O)[C@@H](C)Oc1ccc(Oc2ccc(C(F)(F)F)cn2)cc1`: the outcome was inactive.

For `CCCCC(CC)COC(=O)c1ccccc1C(=O)O` (stereo not drawn), the AC50 was 20 µM (active).

For `CCCCC(CC)CN1C(=O)C2C3C=CC(C3)C2C1=O` (stereo not drawn), the AC50 is 4.6 µM (active).

Regarding `CCOC(=O)C(C)Oc1ccc(Oc2nc3ccc(Cl)cc3o2)cc1` (stereo not drawn), the compound was classed as inactive.

On to `CCNc1nc(N)nc(Cl)n1`, for which the compound was classed as inactive.

Turning to `COC(=O)CSc1cc(N=c2sc(=O)n3n2CCCC3)c(F)cc1Cl`, the AC50 is 4.48 µM (active).

In the case of `CN(C)C(=O)Nc1ccc(Cl)c(Cl)c1`, the AC50 is 3.85 µM (active).

As for `CCCOC(=O)c1ccc(C(=O)OCCC)nc1`, the compound was called inactive.

As to `S=C(S)NCCNC(=S)S.[Mn+2].[S-]C([S-])=NCCN=C([S-])[S-].[Zn+2]`, the compound was classed as inactive.

Source of the values: PubChem BioAssay (EPA / NIEHS).
